Laboratory results taken from article PMC7862700, “An all-to-all approach to the identification of sequence-specific readers for epigenetic DNA modifications on cytosine”.

Columns and labels:
Assay in all cases: DAPPL (digital affinity profiling via proximity ligation, sequencing); 10 mM Tris-HCl pH 7.5, 50 mM NaCl, 1 mM DTT, 4% glycerol, room temperature, 30 min; GST-TFs on glutathione beads, 16-mer random dsDNA library, 0.1% formaldehyde crosslink after washing; high values mean tight binding
[1] = molecular target: T1, FEV (Homo sapiens, UniProt Q99581 1-238); conditions: protein: recombinant; tags: N-terminal GST; dsDNA, one strand shown
T1 sequence: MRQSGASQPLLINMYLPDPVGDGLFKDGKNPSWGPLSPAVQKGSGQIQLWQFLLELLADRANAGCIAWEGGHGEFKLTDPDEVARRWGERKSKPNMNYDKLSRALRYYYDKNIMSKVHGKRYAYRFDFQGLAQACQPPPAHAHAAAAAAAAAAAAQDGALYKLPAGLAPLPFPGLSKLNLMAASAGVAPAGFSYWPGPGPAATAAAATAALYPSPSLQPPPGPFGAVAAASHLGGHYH
Procedure, shortened: (§1)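 Human transcription factors carrying a GST fusion were produced in yeast, bound to glutathione beads, tagged with DNA barcodes and pooled together with a tag-only sample. Each pool was held with 200 nmole of a random double-stranded 16-mer DNA library in Tris/NaCl/DTT/glycerol buffer for 30 min at room temperature, then washed, crosslinked in 0.1% formaldehyde, proximity-ligated with BsaI/T4 ligase (1 h, 37 °C), PCR-amplified and sequenced on an Illumina NextSeq500. Binding signal is the read frequency of each hexamer for a given factor divided by its frequency in the tag-only sample.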

[2] = molecular target: ETV5 (Homo sapiens, UniProt P41161 1-510); conditions: protein: recombinant; tags: N-terminal GST; dsDNA, one strand shown
Chain of ETV5 (P41161 whole entry): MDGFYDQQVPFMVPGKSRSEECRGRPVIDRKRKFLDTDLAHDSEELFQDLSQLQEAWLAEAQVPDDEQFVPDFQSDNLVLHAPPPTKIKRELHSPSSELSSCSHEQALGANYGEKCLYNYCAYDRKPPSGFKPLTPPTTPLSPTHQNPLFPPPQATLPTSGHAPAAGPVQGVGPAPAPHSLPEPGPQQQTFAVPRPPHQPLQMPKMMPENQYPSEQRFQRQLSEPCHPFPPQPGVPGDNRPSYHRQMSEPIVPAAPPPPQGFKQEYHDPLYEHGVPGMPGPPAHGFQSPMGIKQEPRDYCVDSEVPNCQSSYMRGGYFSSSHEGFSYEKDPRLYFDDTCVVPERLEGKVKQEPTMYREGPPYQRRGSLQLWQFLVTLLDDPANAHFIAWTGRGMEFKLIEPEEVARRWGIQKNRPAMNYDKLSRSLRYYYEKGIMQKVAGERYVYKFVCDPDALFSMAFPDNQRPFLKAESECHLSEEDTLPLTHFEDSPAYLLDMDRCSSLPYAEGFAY
Procedure, shortened: as §1

[3] = molecular target: HSF1 (Homo sapiens, UniProt Q00613 1-529); conditions: protein: recombinant; tags: N-terminal GST; chain copies: 3; dsDNA, one strand shown
Chain of HSF1 (Q00613 whole entry): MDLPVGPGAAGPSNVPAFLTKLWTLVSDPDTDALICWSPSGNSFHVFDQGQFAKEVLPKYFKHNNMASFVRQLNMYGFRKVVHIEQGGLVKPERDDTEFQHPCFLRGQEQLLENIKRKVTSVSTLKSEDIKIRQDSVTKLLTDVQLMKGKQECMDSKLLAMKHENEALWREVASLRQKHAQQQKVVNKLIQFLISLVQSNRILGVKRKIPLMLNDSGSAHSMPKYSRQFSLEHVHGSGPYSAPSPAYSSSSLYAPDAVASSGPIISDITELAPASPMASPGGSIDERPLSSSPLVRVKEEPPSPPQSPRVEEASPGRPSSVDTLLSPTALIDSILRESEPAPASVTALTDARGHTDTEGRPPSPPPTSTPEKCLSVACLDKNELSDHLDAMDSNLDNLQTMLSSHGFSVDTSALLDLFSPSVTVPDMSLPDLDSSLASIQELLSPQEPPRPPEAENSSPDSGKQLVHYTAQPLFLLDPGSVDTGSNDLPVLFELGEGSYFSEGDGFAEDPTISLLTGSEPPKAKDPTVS
Procedure, shortened: as §1

[4] = molecular target: T2, SPIC (Homo sapiens, UniProt Q8N5J4 1-248); conditions: protein: recombinant; tags: N-terminal GST; dsDNA, one strand shown
T2 sequence: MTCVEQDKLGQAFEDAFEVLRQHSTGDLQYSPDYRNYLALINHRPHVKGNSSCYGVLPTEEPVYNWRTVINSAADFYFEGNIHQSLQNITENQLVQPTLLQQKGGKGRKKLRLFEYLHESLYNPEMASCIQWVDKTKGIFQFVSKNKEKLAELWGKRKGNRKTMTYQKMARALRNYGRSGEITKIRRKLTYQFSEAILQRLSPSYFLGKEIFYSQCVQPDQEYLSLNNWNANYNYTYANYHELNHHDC
Procedure, shortened: as §1

[5] = molecular target: ELF4 (Homo sapiens, UniProt Q99607 1-663); conditions: protein: recombinant; tags: N-terminal GST; dsDNA, one strand shown
Chain of ELF4 (Q99607 whole entry): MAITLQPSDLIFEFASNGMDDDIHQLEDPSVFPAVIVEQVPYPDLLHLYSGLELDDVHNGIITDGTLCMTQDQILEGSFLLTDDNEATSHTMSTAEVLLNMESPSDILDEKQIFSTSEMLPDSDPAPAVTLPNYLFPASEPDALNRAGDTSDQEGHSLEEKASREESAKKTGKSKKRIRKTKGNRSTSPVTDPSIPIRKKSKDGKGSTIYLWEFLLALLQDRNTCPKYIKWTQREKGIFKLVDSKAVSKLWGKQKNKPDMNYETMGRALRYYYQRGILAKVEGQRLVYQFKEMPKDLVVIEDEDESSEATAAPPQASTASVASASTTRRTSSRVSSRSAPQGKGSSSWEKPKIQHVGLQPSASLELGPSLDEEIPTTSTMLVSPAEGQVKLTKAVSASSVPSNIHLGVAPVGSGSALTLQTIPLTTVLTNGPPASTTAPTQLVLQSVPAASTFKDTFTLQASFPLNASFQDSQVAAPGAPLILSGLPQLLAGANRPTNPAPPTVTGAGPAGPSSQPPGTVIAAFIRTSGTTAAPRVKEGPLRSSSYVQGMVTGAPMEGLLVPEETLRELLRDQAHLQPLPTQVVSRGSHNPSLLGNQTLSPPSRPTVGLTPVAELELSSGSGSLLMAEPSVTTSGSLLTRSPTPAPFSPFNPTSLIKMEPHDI
Procedure, shortened: as §1

[6] = molecular target: T3, ELK4 (Homo sapiens, UniProt P28324-2 1-405); conditions: protein: recombinant; tags: N-terminal GST; dsDNA, one strand shown
T3 sequence: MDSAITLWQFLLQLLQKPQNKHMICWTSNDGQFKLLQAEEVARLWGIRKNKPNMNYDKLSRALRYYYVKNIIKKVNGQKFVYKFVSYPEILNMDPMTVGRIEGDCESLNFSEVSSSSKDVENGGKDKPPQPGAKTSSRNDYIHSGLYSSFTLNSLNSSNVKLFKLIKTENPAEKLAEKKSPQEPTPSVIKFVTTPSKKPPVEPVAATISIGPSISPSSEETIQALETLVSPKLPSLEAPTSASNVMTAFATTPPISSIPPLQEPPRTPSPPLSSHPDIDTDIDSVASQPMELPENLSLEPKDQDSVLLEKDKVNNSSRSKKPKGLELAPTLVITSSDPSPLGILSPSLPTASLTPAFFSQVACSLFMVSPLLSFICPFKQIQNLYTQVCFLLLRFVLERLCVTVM
Procedure, shortened: as §1

[7] = molecular target: T4, ETV2 (Homo sapiens, UniProt O00321 1-342); conditions: protein: recombinant; tags: N-terminal GST; dsDNA, one strand shown
T4 sequence: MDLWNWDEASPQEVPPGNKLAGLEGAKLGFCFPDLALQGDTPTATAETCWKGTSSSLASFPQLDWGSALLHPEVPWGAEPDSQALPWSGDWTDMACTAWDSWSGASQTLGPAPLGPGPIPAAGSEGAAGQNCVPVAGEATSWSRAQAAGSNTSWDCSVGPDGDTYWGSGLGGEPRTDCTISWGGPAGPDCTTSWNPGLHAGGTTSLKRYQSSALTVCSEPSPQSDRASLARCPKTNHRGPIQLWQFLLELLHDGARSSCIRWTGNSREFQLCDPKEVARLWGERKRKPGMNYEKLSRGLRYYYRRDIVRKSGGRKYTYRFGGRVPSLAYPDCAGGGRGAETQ
Procedure, shortened: as §1

[8] = molecular target: T5, ELF3 (Homo sapiens, UniProt P78545 1-371); conditions: protein: recombinant; tags: N-terminal GST; dsDNA, one strand shown
T5 sequence: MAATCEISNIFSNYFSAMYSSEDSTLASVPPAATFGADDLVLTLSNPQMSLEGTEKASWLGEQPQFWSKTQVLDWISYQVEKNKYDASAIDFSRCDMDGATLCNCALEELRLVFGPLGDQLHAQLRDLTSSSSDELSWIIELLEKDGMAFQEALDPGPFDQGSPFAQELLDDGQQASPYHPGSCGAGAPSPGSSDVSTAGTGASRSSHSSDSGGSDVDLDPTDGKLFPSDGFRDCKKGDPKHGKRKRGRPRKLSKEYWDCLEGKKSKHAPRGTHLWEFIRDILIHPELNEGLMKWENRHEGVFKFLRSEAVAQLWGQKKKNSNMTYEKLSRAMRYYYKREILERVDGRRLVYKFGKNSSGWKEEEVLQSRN
Procedure, shortened: as §1

[9] = molecular target: CRX (Homo sapiens, UniProt O43186 1-299); conditions: protein: recombinant; tags: N-terminal GST; dsDNA, one strand shown
Chain of CRX (O43186 whole entry): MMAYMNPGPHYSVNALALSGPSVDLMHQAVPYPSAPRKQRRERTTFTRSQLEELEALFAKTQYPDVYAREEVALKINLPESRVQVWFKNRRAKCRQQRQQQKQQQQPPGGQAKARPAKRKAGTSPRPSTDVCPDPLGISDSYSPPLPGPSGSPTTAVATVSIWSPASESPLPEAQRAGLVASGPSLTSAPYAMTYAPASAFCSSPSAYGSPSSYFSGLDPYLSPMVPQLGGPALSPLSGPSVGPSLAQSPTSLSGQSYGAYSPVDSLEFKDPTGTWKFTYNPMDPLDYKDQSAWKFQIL
Procedure, shortened: as §1

[10] = molecular target: ETV1 (Homo sapiens, UniProt P50549 1-477); conditions: protein: recombinant; tags: N-terminal GST; dsDNA, one strand shown
Chain of ETV1 (P50549 whole entry): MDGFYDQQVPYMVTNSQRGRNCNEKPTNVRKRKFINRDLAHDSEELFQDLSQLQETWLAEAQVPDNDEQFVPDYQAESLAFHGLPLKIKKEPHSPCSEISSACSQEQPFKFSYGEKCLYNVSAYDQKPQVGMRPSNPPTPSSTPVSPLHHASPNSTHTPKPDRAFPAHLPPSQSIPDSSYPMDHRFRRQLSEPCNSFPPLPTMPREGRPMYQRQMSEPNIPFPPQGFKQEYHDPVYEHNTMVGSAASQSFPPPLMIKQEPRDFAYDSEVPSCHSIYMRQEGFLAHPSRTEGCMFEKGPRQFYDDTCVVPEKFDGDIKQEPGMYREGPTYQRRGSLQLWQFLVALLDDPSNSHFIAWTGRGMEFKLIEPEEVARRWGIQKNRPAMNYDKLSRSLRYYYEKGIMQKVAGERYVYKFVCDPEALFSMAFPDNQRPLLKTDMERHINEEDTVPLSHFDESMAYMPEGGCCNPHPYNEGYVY
Procedure, shortened: as §1

Sequence	binding signal [1]	binding signal [2]	binding signal [3]	binding signal [4]	binding signal [5]	binding signal [6]	binding signal [7]	binding signal [8]	binding signal [9]	binding signal [10]
CTCGAG	1.2 fold enrichment (6-mer frequency, TF over GST control)	1.26 fold enrichment (6-mer frequency, TF over GST control)	2 fold enrichment (6-mer frequency, TF over GST control)	1.44 fold enrichment (6-mer frequency, TF over GST control)	1.34 fold enrichment (6-mer frequency, TF over GST control)	1.31 fold enrichment (6-mer frequency, TF over GST control)	1.64 fold enrichment (6-mer frequency, TF over GST control)	1.3 fold enrichment (6-mer frequency, TF over GST control)	1.26 fold enrichment (6-mer frequency, TF over GST control)	1.2 fold enrichment (6-mer frequency, TF over GST control)
AACCTT	1.24 fold enrichment (6-mer frequency, TF over GST control)	1.3 fold enrichment (6-mer frequency, TF over GST control)	1.66 fold enrichment (6-mer frequency, TF over GST control)	1.17 fold enrichment (6-mer frequency, TF over GST control)	1.27 fold enrichment (6-mer frequency, TF over GST control)	1.36 fold enrichment (6-mer frequency, TF over GST control)	1.13 fold enrichment (6-mer frequency, TF over GST control)	1.23 fold enrichment (6-mer frequency, TF over GST control)	1.39 fold enrichment (6-mer frequency, TF over GST control)	1.29 fold enrichment (6-mer frequency, TF over GST control)
TGACCC	1.46 fold enrichment (6-mer frequency, TF over GST control)	1.41 fold enrichment (6-mer frequency, TF over GST control)	1.1 fold enrichment (6-mer frequency, TF over GST control)	1.24 fold enrichment (6-mer frequency, TF over GST control)	1.48 fold enrichment (6-mer frequency, TF over GST control)	1.39 fold enrichment (6-mer frequency, TF over GST control)	1.56 fold enrichment (6-mer frequency, TF over GST control)	1.37 fold enrichment (6-mer frequency, TF over GST control)	1.13 fold enrichment (6-mer frequency, TF over GST control)	1.25 fold enrichment (6-mer frequency, TF over GST control)
AAATAA	1.29 fold enrichment (6-mer frequency, TF over GST control)	1.37 fold enrichment (6-mer frequency, TF over GST control)	1.48 fold enrichment (6-mer frequency, TF over GST control)	1.27 fold enrichment (6-mer frequency, TF over GST control)	1.32 fold enrichment (6-mer frequency, TF over GST control)	1.34 fold enrichment (6-mer frequency, TF over GST control)	1.28 fold enrichment (6-mer frequency, TF over GST control)	1.43 fold enrichment (6-mer frequency, TF over GST control)	1.71 fold enrichment (6-mer frequency, TF over GST control)	1.3 fold enrichment (6-mer frequency, TF over GST control)
CTCACG	1.32 fold enrichment (6-mer frequency, TF over GST control)	1.4 fold enrichment (6-mer frequency, TF over GST control)	1.14 fold enrichment (6-mer frequency, TF over GST control)	1.31 fold enrichment (6-mer frequency, TF over GST control)	1.33 fold enrichment (6-mer frequency, TF over GST control)	1.35 fold enrichment (6-mer frequency, TF over GST control)	1.35 fold enrichment (6-mer frequency, TF over GST control)	1.26 fold enrichment (6-mer frequency, TF over GST control)	1.08 fold enrichment (6-mer frequency, TF over GST control)	1.22 fold enrichment (6-mer frequency, TF over GST control)
ACATCC	3.7 fold enrichment (6-mer frequency, TF over GST control)	2.77 fold enrichment (6-mer frequency, TF over GST control)	1.06 fold enrichment (6-mer frequency, TF over GST control)	2.43 fold enrichment (6-mer frequency, TF over GST control)	2.28 fold enrichment (6-mer frequency, TF over GST control)	2.29 fold enrichment (6-mer frequency, TF over GST control)	2.61 fold enrichment (6-mer frequency, TF over GST control)	2.38 fold enrichment (6-mer frequency, TF over GST control)	1.05 fold enrichment (6-mer frequency, TF over GST control)	2.66 fold enrichment (6-mer frequency, TF over GST control)
CCTACT	1.62 fold enrichment (6-mer frequency, TF over GST control)	1.57 fold enrichment (6-mer frequency, TF over GST control)	1.48 fold enrichment (6-mer frequency, TF over GST control)	1.64 fold enrichment (6-mer frequency, TF over GST control)	1.7 fold enrichment (6-mer frequency, TF over GST control)	1.76 fold enrichment (6-mer frequency, TF over GST control)	1.61 fold enrichment (6-mer frequency, TF over GST control)	1.41 fold enrichment (6-mer frequency, TF over GST control)	1.61 fold enrichment (6-mer frequency, TF over GST control)	1.49 fold enrichment (6-mer frequency, TF over GST control)
